Holding throughout (test): DAPPL (digital affinity profiling via proximity ligation, sequencing); 10 mM Tris-HCl pH 7.5, 50 mM NaCl, 1 mM DTT, 4% glycerol, room temperature, 30 min; GST-TFs on glutathione beads, 16-mer random dsDNA library, 0.1% formaldehyde crosslink after washing; high values mean tight binding
What all share (details): protein: recombinant; tags: N-terminal GST; dsDNA, one strand shown

The target of one assay is T1, ELK1 (Homo sapiens, UniProt P19419 1-428).
T1 sequence: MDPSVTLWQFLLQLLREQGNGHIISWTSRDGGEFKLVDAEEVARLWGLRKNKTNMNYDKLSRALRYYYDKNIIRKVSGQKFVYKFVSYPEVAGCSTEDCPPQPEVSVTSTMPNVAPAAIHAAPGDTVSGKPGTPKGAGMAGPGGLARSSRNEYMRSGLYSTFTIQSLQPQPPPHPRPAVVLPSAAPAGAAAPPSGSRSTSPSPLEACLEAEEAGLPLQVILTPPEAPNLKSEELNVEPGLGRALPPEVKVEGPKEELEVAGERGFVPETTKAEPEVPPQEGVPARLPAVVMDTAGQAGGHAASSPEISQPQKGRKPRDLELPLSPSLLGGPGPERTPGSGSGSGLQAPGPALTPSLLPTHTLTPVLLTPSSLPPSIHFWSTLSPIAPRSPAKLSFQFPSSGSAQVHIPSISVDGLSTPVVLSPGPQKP
In short, it runs like this:
(§1)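 Human transcription factors were made in yeast as GST fusions, captured on glutathione beads and barcoded with DNA. With a tag-only sample included, the pool was incubated with 200 nmole of a random double-stranded 16-mer DNA library in Tris/NaCl/DTT/glycerol buffer at room temperature for 30 min, then crosslinked with 0.1% formaldehyde after washing, ligated by proximity, amplified and sequenced. For binding signal, each hexamer's read frequency for a factor is divided by its frequency for the tag-only sample.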

The target in a further assay is T2, GABPA (Homo sapiens, UniProt Q06546 1-454).
T2 sequence: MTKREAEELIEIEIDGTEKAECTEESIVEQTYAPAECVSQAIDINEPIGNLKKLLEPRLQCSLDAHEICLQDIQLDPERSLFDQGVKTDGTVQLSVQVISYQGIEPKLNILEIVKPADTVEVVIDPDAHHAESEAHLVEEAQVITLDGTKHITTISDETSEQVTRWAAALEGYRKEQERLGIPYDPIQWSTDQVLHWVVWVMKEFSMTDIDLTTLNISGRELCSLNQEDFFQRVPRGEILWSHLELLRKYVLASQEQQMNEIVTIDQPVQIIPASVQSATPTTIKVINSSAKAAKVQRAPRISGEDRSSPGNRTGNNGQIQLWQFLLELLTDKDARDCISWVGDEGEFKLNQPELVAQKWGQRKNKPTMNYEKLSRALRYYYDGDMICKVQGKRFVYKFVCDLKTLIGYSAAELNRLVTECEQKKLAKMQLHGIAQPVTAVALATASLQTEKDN
In short, it runs like this: as §1

The next assay has as its target T3, ERG (Homo sapiens, UniProt P11308 1-479).
T3 sequence: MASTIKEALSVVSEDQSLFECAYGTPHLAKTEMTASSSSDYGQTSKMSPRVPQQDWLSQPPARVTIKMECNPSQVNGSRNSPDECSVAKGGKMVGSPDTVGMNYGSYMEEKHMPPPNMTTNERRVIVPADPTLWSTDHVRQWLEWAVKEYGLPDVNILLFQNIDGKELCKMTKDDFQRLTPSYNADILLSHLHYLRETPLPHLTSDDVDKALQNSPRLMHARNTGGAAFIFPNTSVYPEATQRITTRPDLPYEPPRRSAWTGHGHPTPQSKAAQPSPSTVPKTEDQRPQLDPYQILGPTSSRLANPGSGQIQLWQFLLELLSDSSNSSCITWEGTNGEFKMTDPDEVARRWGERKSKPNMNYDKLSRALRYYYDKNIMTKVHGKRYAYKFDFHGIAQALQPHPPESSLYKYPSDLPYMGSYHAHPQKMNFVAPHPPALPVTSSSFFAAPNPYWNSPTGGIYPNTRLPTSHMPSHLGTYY
In short, it runs like this: as §1

The next assay deals with ELF1 (Homo sapiens, UniProt P32519 1-619). The procedure, abridged:
as §1

The next assay has as its target T4, EHF (Homo sapiens, UniProt Q9NZC4 1-300).
T4 sequence: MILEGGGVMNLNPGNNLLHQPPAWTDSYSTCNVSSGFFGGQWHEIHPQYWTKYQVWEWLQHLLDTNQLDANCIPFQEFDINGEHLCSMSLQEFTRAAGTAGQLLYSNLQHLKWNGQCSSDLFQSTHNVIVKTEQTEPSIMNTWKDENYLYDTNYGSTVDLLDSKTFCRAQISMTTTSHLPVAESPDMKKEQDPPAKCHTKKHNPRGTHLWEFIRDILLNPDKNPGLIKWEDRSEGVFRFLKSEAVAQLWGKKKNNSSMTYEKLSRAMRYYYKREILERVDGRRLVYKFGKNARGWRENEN
The procedure, abridged:
as §1

In the next assay the target is SPIB (Homo sapiens, UniProt Q01892 1-262). The procedure, abridged: as §1
For another assay, the target named is T5, ELK3 (Homo sapiens, UniProt P41970 1-407).
T5 sequence: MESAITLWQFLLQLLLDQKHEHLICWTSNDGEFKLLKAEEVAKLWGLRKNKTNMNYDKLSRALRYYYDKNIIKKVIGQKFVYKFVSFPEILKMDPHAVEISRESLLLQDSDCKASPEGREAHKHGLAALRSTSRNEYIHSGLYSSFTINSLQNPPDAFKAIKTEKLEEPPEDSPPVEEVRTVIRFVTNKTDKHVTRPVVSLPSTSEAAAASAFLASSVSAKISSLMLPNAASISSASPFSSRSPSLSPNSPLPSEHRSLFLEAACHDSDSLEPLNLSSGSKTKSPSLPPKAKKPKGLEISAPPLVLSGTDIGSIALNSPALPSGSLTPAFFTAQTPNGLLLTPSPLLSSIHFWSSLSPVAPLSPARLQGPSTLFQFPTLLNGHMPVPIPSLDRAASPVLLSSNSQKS
The procedure, abridged:
as §1

The next assay has as its target T6, SPIC (Homo sapiens, UniProt Q8N5J4 1-248).
T6 sequence: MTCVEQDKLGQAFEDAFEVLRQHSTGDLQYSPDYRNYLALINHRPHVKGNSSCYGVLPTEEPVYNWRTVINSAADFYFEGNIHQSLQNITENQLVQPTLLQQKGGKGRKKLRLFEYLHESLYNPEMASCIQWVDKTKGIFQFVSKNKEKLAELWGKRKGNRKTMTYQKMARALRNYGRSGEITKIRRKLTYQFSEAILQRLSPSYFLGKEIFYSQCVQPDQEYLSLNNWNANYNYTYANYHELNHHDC
The procedure, abridged:
as §1

Another assay has as its target ELF4 (Homo sapiens, UniProt Q99607 1-663). In short, it runs like this:
as §1

A further assay deals with T7, ELK4 (Homo sapiens, UniProt P28324-2 1-405).
T7 sequence: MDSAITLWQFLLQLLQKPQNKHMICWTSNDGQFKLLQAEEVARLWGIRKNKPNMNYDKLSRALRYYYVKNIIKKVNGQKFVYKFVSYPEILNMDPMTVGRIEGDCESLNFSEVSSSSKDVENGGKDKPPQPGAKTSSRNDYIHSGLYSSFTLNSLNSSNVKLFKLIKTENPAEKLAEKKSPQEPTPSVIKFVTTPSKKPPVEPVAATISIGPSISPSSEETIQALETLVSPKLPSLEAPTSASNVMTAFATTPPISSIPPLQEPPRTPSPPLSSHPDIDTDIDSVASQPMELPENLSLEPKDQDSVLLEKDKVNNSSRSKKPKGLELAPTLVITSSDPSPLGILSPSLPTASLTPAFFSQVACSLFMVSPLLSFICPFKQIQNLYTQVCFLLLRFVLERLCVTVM
The procedure, abridged: as §1

A further assay has as its target T8, ELF3 (Homo sapiens, UniProt P78545 1-371).
T8 sequence: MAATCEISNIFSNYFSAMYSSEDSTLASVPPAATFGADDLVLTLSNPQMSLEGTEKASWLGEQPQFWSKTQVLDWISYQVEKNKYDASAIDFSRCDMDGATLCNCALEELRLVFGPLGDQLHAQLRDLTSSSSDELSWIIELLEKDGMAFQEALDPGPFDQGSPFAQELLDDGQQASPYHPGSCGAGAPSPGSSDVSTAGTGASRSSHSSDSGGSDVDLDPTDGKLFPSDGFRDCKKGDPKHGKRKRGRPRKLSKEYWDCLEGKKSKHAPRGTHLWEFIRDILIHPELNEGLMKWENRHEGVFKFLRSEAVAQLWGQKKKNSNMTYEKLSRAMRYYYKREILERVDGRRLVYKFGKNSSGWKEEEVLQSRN
The procedure, abridged: as §1

The next assay deals with ETV1 (Homo sapiens, UniProt P50549 1-477). The procedure, abridged: as §1
The target in another assay is T9, ERF (Homo sapiens, UniProt P50548 1-548).
T9 sequence: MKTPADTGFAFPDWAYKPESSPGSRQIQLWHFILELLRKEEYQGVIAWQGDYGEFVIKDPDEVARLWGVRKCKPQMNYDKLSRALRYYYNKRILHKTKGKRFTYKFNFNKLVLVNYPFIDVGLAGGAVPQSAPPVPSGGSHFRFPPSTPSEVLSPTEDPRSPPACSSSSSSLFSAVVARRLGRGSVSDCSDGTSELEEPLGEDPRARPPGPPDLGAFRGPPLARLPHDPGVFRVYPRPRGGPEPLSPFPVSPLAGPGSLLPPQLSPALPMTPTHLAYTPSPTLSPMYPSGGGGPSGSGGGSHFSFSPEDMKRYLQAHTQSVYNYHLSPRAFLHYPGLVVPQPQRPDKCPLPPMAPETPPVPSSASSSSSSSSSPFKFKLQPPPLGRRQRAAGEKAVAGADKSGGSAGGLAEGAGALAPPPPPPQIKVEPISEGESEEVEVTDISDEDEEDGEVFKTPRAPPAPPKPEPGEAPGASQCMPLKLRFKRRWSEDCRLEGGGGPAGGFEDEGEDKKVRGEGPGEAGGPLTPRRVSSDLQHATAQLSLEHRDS
In short, it runs like this: as §1

In another assay the target is T10, ETV3L (Homo sapiens, UniProt Q6ZN32 1-361).
T10 sequence: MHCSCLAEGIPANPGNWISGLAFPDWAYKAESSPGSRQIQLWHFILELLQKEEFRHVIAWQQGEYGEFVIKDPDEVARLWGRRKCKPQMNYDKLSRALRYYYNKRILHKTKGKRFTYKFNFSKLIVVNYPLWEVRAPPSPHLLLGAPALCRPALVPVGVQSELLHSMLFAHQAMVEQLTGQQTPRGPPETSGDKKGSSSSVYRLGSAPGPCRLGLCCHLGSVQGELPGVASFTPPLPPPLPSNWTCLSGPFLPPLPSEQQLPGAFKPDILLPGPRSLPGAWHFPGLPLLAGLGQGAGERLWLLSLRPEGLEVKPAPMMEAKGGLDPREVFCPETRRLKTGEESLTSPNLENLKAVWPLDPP
The procedure, abridged:
as §1

For another assay, the target named is T11, ETV3 (Homo sapiens, UniProt P41162-2 1-143).
T11 sequence: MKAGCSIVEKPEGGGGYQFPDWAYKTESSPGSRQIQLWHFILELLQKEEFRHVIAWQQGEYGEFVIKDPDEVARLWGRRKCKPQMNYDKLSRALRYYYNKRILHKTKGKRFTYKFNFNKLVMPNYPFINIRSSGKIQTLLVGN
The procedure, abridged: as §1

A further assay concerns the target ETV6 (Homo sapiens, UniProt P41212 1-452). In short, it runs like this:
as §1

ETV1, sequence (P50549 whole entry): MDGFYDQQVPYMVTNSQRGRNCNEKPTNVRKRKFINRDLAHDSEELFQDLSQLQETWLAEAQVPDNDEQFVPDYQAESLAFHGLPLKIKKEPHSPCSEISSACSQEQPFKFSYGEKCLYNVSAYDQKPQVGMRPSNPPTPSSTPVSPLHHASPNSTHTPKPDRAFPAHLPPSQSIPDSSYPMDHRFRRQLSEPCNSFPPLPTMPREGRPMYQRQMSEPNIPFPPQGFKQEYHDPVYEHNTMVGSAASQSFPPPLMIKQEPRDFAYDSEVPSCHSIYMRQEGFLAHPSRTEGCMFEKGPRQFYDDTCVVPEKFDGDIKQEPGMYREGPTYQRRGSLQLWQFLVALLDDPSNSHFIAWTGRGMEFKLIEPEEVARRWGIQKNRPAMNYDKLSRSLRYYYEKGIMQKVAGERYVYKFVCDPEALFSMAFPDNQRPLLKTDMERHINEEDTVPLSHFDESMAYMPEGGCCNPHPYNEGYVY
ETV6, sequence (P41212 whole entry): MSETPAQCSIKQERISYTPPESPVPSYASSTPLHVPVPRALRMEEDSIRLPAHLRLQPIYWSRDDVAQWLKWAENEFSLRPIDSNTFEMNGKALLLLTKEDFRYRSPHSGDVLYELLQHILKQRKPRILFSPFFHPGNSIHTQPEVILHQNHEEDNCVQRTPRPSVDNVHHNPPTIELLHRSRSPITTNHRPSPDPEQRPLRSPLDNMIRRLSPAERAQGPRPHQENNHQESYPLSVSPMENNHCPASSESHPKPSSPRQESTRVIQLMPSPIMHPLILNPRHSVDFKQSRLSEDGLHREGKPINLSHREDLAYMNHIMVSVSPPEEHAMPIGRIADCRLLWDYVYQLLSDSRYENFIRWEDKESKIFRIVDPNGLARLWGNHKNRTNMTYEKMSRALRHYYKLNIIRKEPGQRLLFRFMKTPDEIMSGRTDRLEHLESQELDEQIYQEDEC
SPIB, sequence (Q01892 whole entry): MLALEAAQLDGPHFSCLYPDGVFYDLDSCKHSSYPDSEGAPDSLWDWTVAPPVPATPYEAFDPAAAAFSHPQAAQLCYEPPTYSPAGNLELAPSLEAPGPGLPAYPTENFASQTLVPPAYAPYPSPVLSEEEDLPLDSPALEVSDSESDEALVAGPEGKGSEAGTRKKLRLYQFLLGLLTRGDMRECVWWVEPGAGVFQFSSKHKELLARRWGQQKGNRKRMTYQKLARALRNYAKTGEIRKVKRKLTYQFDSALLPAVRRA
ELF1, sequence (P32519 whole entry): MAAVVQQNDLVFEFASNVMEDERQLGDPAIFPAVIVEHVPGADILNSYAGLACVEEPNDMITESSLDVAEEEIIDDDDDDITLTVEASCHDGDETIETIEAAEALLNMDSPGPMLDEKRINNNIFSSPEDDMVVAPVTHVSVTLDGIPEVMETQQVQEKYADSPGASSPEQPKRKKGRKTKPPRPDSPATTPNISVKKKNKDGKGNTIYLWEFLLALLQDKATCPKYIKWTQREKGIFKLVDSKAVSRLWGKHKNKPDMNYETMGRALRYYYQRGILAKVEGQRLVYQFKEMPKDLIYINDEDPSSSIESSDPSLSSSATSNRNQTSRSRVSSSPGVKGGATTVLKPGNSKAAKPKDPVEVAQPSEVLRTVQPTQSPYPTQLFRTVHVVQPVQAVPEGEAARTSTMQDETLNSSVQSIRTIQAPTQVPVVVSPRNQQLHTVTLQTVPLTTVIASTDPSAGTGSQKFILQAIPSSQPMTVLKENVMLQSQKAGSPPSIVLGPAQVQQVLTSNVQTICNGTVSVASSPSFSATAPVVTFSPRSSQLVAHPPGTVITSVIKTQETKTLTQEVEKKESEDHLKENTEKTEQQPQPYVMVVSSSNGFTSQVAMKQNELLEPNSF
ELF4, sequence (Q99607 whole entry): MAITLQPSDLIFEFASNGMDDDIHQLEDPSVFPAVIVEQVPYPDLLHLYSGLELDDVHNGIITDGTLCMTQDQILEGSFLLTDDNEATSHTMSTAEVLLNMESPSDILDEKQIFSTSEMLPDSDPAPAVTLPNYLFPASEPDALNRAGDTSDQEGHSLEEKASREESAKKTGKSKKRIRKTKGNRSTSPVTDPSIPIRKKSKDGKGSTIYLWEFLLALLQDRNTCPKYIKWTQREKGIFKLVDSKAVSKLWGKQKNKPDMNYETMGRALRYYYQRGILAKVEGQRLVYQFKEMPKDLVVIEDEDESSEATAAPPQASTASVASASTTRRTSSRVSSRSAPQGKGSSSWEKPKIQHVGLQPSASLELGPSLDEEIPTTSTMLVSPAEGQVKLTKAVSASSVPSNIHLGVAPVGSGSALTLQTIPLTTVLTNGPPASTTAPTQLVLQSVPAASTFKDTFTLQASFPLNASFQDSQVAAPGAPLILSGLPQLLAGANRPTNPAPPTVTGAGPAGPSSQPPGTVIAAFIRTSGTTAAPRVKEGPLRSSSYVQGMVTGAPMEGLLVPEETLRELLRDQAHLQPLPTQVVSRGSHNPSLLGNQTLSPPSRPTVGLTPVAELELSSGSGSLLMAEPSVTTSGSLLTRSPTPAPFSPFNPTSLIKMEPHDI

Consider ATGGGG, for which the binding signal with ELK1 was 1.09 fold enrichment (6-mer frequency, TF over GST control); with GABPA it was 1.08 fold enrichment (6-mer frequency, TF over GST control); in the assay with ERG, 1.07 fold enrichment (6-mer frequency, TF over GST control); with ELF1, 1.06 fold enrichment (6-mer frequency, TF over GST control); with EHF it was 1.11 fold enrichment (6-mer frequency, TF over GST control); with SPIB, 1.14 fold enrichment (6-mer frequency, TF over GST control). The binding signal is 1.05 fold enrichment (6-mer frequency, TF over GST control) with ELK3; 1.16 fold enrichment (6-mer frequency, TF over GST control) in the assay with SPIC; 1.02 fold enrichment (6-mer frequency, TF over GST control) in the assay with ELF4; 1.03 fold enrichment (6-mer frequency, TF over GST control) with ELK4; 1.06 fold enrichment (6-mer frequency, TF over GST control) with ELF3; 1.15 fold enrichment (6-mer frequency, TF over GST control) in the assay with ETV1. For the same sequence, the binding signal was 1.08 fold enrichment (6-mer frequency, TF over GST control) with ERF; 1.16 fold enrichment (6-mer frequency, TF over GST control) with ETV3L; 1.13 fold enrichment (6-mer frequency, TF over GST control) with ETV3; 1.18 fold enrichment (6-mer frequency, TF over GST control) with ETV6.

(Values after PMC7862700, “An all-to-all approach to the identification of sequence-specific readers for epigenetic DNA modifications on cytosine”.)
